# PubChem BioAssay AID602365 (National Center for Advancing Translational Sciences (NCATS), 2012)
# Results filed as inconclusive are left out. Values without a mark were called inactive. Activity calls are given as the source filed them. The call rests on the fitted dose curve; in most records, active means well fitted inhibition curve with a large enough effect; inconclusive means small, poorly fitted or top-dose-only effect; inactive means flat fitted curve, though single readings scatter.
# Biological target: Luciferin 4-monooxygenase (Photinus pyralis) (UniProt P08659)
# Sequence (P08659 whole entry, looked up): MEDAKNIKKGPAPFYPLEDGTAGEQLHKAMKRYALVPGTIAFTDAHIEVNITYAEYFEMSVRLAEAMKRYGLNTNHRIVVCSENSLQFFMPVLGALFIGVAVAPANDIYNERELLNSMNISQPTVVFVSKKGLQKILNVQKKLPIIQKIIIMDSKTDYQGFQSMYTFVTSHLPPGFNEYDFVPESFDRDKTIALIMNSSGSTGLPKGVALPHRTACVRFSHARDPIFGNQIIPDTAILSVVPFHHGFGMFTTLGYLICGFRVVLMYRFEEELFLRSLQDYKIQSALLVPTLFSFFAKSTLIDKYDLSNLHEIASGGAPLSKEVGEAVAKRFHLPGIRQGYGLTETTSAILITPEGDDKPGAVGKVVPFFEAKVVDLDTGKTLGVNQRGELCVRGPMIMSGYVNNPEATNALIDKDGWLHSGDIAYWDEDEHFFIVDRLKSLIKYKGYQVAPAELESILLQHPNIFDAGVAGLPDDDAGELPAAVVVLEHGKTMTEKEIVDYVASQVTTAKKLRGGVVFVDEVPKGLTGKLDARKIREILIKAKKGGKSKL
# Experiment: FLuc inhibitory activity for the follow-up compounds in a biochemical assay with 1mM D-luciferin
# Conditions: purified FLuc, luminescence; series mostly up to 57.5 µM; activity change, negative = inhibition: at the top concentration
# From the text: NCGC Assay Overview: Firefly (Photinus pyralis) luciferase is one of the most commonly used transcriptional reporters. It is considered one of the more dynamically responsive reporters - that is, responsive to changes in reporter transcription - as it requires no post-translational modifications and is enzymatically active directly after protein synthesis (Wood, 1998). With no endogenous expression in mammalian cells and without the requirement of external excitation, it offers very little background signal, thus generally providing excellent signal to background for most assays. Previous profiling work to determine the prevalence of compounds that affect FLuc enzymatic activity (PubChem AID 411) identified that ~3% of the MLSMR library (then at ~72K) inhibited FLuc. […] Of the compounds identified in this profile that inhibited FLuc, 151 compounds were selected for further analysis, in an effort to better understand their mode of inhibiting FLuc. The assay described here was to determine the activity of the compounds in a FLuc assay that contained a KM concentration of ATP and a high concentration (1mM) of D-luciferin.
# NCGC Assay Protocol Summary: Reagents: 50mM Tris acetate, pH 7.5; 10mM Mg acetate; 1mM D-luciferin (Sigma #L9504); 10uM ATP; 0.01% Tween-20; 0.05% BSA; 10nM P. pyralis luciferase (Sigma #L9506) Control compounds used were two known firefly luciferase inhibitors (3-(5-(3-chlorophenyl)-1,2,4-oxadiazol-3-yl)benzoic acid and 5-(2-fluorophenyl)-3-phenyl-1,2,4-oxadiazole), and DMSO. Three microliters containing firefly luciferase substrates in buffer (final concentrations: 50mM Tris acetate, pH 7.5, 10mM Mg acetate, 0.01% Tween-20, 0.05% BSA, 1mM D-luciferin, 10uM ATP) are dispensed into each well of a Greiner white, solid-bottom 1536-well format plate using a flying reagent dispenser (FRD). These assay plates were then treated with 23nL of compound or DMSO using a Kalypsys pin tool, which allows for delivery of a 12-point intraplate titration of each compound to the assay plate (quantitative HTS), with a final compound concentrations ranging from approximately ~60uM to 0.3nM. One microliter of firefly luciferase in […] Tris-acetate buffer was then delivered by FRD to each well for a final enzyme concentration of 10nM. Luciferase activity was then measured using a ViewLux CCD imager (PerkinElmer), with an average exposure time of 2-30 seconds (2X binning, medium/high gain).
Structure (SMILES),Potency,"activity change, negative = inhibition [%]"
COc1ccc(C(=O)Nc2ccccc2C(=O)Nc2ccccc2C(=O)O)cc1,1.63 µM (active),–
Cc1cccc(NS(=O)(=O)c2cccc(C(=O)Nc3cccc(C(=O)O)c3)c2)c1,–,-10.3
Nc1ccc2nc(-c3ccc(O)cc3)sc2c1,1.3 µM (active),–
Cc1ccc2sc(-c3ccc(N)cc3)nc2c1,0.517 µM (active),–
COc1ccc2nc(NC(=O)c3nc(S(=O)(=O)Cc4ccc(C)cc4)ncc3Cl)sc2c1,–,0.938
O=C(Nc1ccccc1C(=O)O)c1cccc(NC(=O)c2ccco2)c1,20.6 µM (active),–
CCn1c(C)nc2cc(-c3nc4n(n3)Cc3ccccc3-4)ccc21,0.163 µM (active),–
O=C(COC(=O)c1ccccc1[N+](=O)[O-])c1ccc2c(c1)OCO2,0.0461 µM (active),–
CCOc1ccc2nc(NC(=O)c3ccccn3)sc2c1,2.06 µM (active),–
COc1ccc2nc(NC(=O)c3ccc([N+](=O)[O-])o3)sc2c1,5.8 µM (active),–
CC(C)Oc1ccc(C(=O)Nc2ccc(-c3nc4ccccc4s3)cc2)cc1,–,4.02
O=C(Nc1ccccc1C(=O)O)c1ccc(Cl)c(S(=O)(=O)N2CCOCC2)c1,18.3 µM (active),–
O=C(Cc1ccc(Cl)cc1)Nc1cccc(C(=O)Nc2ccccc2C(=O)O)c1,36.6 µM (active),–
COc1ccc(C(=O)Nc2nc3ccc(OC)cc3s2)cc1,5.17 µM (active),–
CCOc1c(Cl)cc(C(=O)Nc2ccccc2C(=O)O)cc1Cl,16.3 µM (active),–
CCOc1ccc2nc(NC(=O)c3ccoc3C)sc2c1,2.91 µM (active),–
CC(=O)Oc1ccc(C(=O)Nc2ccccc2C(=O)Nc2ccc(C(=O)O)cc2)cc1,18.3 µM (active),–
COc1ccc2nc(NC(=O)c3cnccn3)sc2c1,6.51 µM (active),–
O=C(O)c1cccc(NC(=O)c2cccc(S(=O)(=O)N3CCc4ccccc4C3)c2)c1,–,-21.1

Structure (SMILES),Potency,"activity change, negative = inhibition [%]"
Cc1ccc2nc(-c3ccc(N)cc3)sc2c1,0.517 µM (active),–
CC(C)c1ccc(-c2nc3ccccc3s2)cc1,0.183 µM (active),–
O=C(Nc1ccc(-c2nc3ccccc3s2)cc1)C1=COCCO1,0.366 µM (active),–
Nc1ccc(-c2nc3ccc(N)cc3s2)cc1,1.83 µM (active),–
COc1ccc2nc(NC(=O)c3ccc(NS(=O)(=O)c4cccs4)cc3)sc2c1,18.3 µM (active),–
O=C(O)c1ccc(NC(=O)c2cccc(C(=O)Nc3ccc(C(=O)O)cc3)c2)cc1,–,-16.3
Nc1ccccc1-c1nc2ccccc2s1,18.3 µM (active),–
CCOc1ccc2nc(NC(=O)c3ccccc3)sc2c1,1.46 µM (active),–
O=C(O)c1cccc(NC(=O)c2ccc(Cl)c(S(=O)(=O)N3CCCCCC3)c2)c1,3.26 µM (active),–
O=C(Cc1ccccc1)Nc1ccc(C(=O)Nc2ccccc2C(=O)O)cc1,20.6 µM (active),–
c1ccc2sc(-c3ccc4c(c3)OCO4)nc2c1,1.3 µM (active),–
Cc1ccc(C(=O)Nc2ccc(C(=O)O)cc2)cc1S(=O)(=O)Nc1ccccc1,–,2.27
O=C(Nc1ccccc1C(=O)O)c1cccc(NC(=O)c2ccc(Br)o2)c1,20.6 µM (active),–
CCOc1ccc2nc(NC(=O)c3cc([N+](=O)[O-])ccc3N3CCOCC3)sc2c1,–,0
O=S(=O)(c1ccc(-c2nc3ccccc3s2)cc1)N1CCCC1,–,-18.8
O=C(Nc1ccccc1C(=O)O)c1cc(S(=O)(=O)Nc2cccc(F)c2)ccc1Cl,–,-13.3
CCCOc1cccc(C(=O)Nc2ccc(-c3nc4ccccc4s3)c(Cl)c2)c1,–,-4.48
O=C(Nc1ccccc1C(=O)O)c1cc(S(=O)(=O)Nc2ccccc2)ccc1Cl,–,-12.9
CN(C)c1cccc(C(=O)Nc2ccc(-c3nc4ccccc4s3)cc2)c1,18.3 µM (active),–
